# Source: PubChem BioAssay (Tox21)
# Where “and” joins values, the source holds several entries; their conditions need not be identical. Equal values may be shown once. Inconclusive results are not listed. More than one record can exist for a structure, and the calls need not agree. Calls of active or inactive are those of the source. Unless noted, calls follow the shape of the dose curve; as a rule, active = well fitted cell-killing curve with a large enough effect in the repeat runs; inconclusive = weak or mixed curves, or effect the other way; inactive = flat fitted curve, though single readings scatter.
# Test: Nuclear factor erythroid 2-related factor 2/antioxidant responsive element (Nrf2/ARE) small molecule agonists: qHTS cell viability counter screen in human keratinocytes (AID 1919968); also: nearly all actives have a fitted effect of over 55% in size
# Details: KeratinoSens HaCaT ARE cells viability, CellTiter-Fluor, 24 h; series mostly up to 92.4 µM; activity change, negative = cytotoxicity: at the top concentration
# Outline: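 After a 5 h attachment period, ARE-reporter keratinocytes were dosed with compounds in DMSO and then cultured 23 h at 37 C. Cell viability came from CellTiter-Fluor signal read after a further 1 h.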
# % is scaled to controls: 0 for no effect and ±100 for the full control effect; potency is read from the fitted curve at half-maximal effect.
Structure (SMILES),Potency,"activity change, negative = cytotoxicity"
Cc1ccc(N)cc1Cl,inactive,–
Cc1ncc(CNC(=O)N(CCCl)N=O)c(N)n1,–,0.299% [at 42.5 µM] (inactive)
O=C(O)COc1cc(Cl)c(Cl)cc1Cl,inactive,–
Clc1ccc(Cl)c(Cl)c1,inactive,–
CCOC(=O)CC(SP(=O)(OC)OC)C(=O)OCC (stereo not drawn),inactive,–
CCCC[n+]1ccc(C)cc1,inactive and 27.2 µM (active),–
CCCCCCCCCCCCCCCCn1cc[n+](C)c1,inactive and 27.6 µM (active) and 13.7 µM (active),–
COc1ccc(N)cc1,inactive,–
O=C(O)c1ccc(=O)[nH]c1,–,-5.52% [at 42.5 µM] (inactive)
O=[N+]([O-])c1cc(Cl)c(Cl)c(Cl)c1,–,-3.58% (inactive)
c1ccc(NNc2ccccc2)cc1,inactive,–
CCCSC(=O)Cl,–,-4.39% (inactive)
COCCl,inactive,–
OCC(O)CO,inactive,–
O=C1C2CC=CCC2C(=O)N1SC(Cl)(Cl)Cl (stereo not drawn),inactive and 26.9 µM (active),–
CNC(=O)N(C)c1nnc(C(C)(C)C)s1,inactive,–
COc1cc(N)c(Cl)cc1C(=O)NC1CN2CCC1CC2 (stereo not drawn),–,-1.93% [at 42.5 µM] (inactive)
CCCCCCCCCl,inactive,–
COc1cc(OC)nc(NC(=O)NS(=O)(=O)c2ncccc2C(=O)N(C)C)n1,–,5.8% (inactive)
NC(=S)c1c(Cl)cccc1Cl,–,1.03% (inactive)

Structure (SMILES),Potency,"activity change, negative = cytotoxicity"
NNC(N)=S,16 µM (active),–
OCCCCO,inactive,–
NNC(=O)c1ccccc1,–,4.88% (inactive)
CCCCCCCCCCCCCCCCCC(=O)O,inactive,–
O=C(NC(=O)c1c(F)cccc1F)Nc1ccc(Cl)cc1,inactive,–
Nc1ccc(Cl)c(Cl)c1,inactive,–
CCOP(=O)(OCC)OP(=O)(OCC)OCC,–,7.32% (inactive)
CC1C=[C-]C=C1.[C-]#[O+].[C-]#[O+].[C-]#[O+].[Mn],inactive,–
CCOP(=O)(OCC)SCCSCC,inactive,–
CCCCCCCCCCCCCCCC[N+](C)(C)C,61.1 µM (active) and 5.96 µM (active),–
CC(C)=C[C@@H]1[C@@H](C(=O)OCc2coc(Cc3ccccc3)c2)C1(C)C,–,5.42% (inactive)
CCCCCCCCCC(CC)c1ccc(S(=O)(=O)O)cc1 (stereo not drawn),inactive and 26.6 µM (active),–
COP(=S)(OC)Oc1cc(Cl)c(Cl)cc1Cl,inactive,–
CC(=O)C(C)(C)C,–,0.631% (inactive)
CCOP(=O)(CN(CCO)CCO)OCC,–,3.44% (inactive)
c1ccc(Nc2ccc3ccccc3c2)cc1,68.2 µM (active),–
Nc1ccc(Cl)cc1N,–,0.569% (inactive)
COC(=O)c1ccccc1CS(=O)(=O)NC(=O)Nc1nc(OC)cc(OC)n1,–,1.02% (inactive)
C1CN2CCN1CC2,inactive,–

# Test: Nuclear factor erythroid 2-related factor 2/antioxidant responsive element (Nrf2/ARE) small molecule agonists: luciferase reporter gene qHTS assay in human keratinocytes (AID 1919969; calls by dose curve; also: nearly all actives have a fitted effect of over 35% in size)
# Details: KeratinoSens HaCaT ARE-luciferase, luminescence, 24 h; series mostly up to 92.4 µM; activity, positive = activation: at the top concentration
Structure (SMILES),Potency,"activity, positive = activation"
Cc1ccc(N)cc1Cl,inactive,–
Cc1ncc(CNC(=O)N(CCCl)N=O)c(N)n1,–,1.56% [at 42.5 µM] (inactive)
O=C(O)COc1cc(Cl)c(Cl)cc1Cl,–,-15.8% (inactive)
CCOC(=O)CC(SP(=O)(OC)OC)C(=O)OCC (stereo not drawn),inactive and 61.1 µM (active),–
CCCC[n+]1ccc(C)cc1,inactive,–
CCCCCCCCCCCCCCCCn1cc[n+](C)c1,inactive,–
O=[N+]([O-])c1cc(Cl)c(Cl)c(Cl)c1,–,25.9% (inactive)
c1ccc(NNc2ccccc2)cc1,55 µM (active),–
CCCSC(=O)Cl,–,0.295% (inactive)
COCCl,inactive,–
OCC(O)CO,inactive,–
O=C1C2CC=CCC2C(=O)N1SC(Cl)(Cl)Cl (stereo not drawn),54.3 µM (active) and 7.57 µM (active),–
CNC(=O)N(C)c1nnc(C(C)(C)C)s1,inactive,–
COc1cc(N)c(Cl)cc1C(=O)NC1CN2CCC1CC2 (stereo not drawn),–,-9.86% [at 42.5 µM] (inactive)
COc1cc(OC)nc(NC(=O)NS(=O)(=O)c2ncccc2C(=O)N(C)C)n1,–,3.56% (inactive)
NC(=S)c1c(Cl)cccc1Cl,–,0.374% (inactive)
NNC(N)=S,21.7 µM (active),–

Structure (SMILES),Potency,"activity, positive = activation"
NNC(=O)c1ccccc1,56 µM (active),–
CCCCCCCCCCCCCCCCCC(=O)O,48.2 µM (active) and inactive,–
O=C(NC(=O)c1c(F)cccc1F)Nc1ccc(Cl)cc1,inactive,–
Nc1ccc(Cl)c(Cl)c1,inactive,–
CCOP(=O)(OCC)OP(=O)(OCC)OCC,–,-12% (inactive)
CC1C=[C-]C=C1.[C-]#[O+].[C-]#[O+].[C-]#[O+].[Mn],–,17.4% (inactive)
CCOP(=O)(OCC)SCCSCC,inactive and 68.6 µM (active),–
CCCCCCCCCCCCCCCC[N+](C)(C)C,inactive,–
CC(C)=C[C@@H]1[C@@H](C(=O)OCc2coc(Cc3ccccc3)c2)C1(C)C,–,12.7% (inactive)
CCCCCCCCCC(CC)c1ccc(S(=O)(=O)O)cc1 (stereo not drawn),inactive and 21.7 µM (active),–
COP(=S)(OC)Oc1cc(Cl)c(Cl)cc1Cl,68.1 µM (active),–
CC(=O)C(C)(C)C,–,-4.05% (inactive)
CCOP(=O)(CN(CCO)CCO)OCC,–,2.09% (inactive)
c1ccc(Nc2ccc3ccccc3c2)cc1,12.1 µM (active) and 21.7 µM (active),–
Nc1ccc(Cl)cc1N,31.9 µM (active) and 19.3 µM (active),–
COC(=O)c1ccccc1CS(=O)(=O)NC(=O)Nc1nc(OC)cc(OC)n1,–,-6.41% (inactive)
C1CN2CCN1CC2,inactive,–
